Reference: ChEMBL document CHEMBL1961873, “Compounds: GSK PKIS; Assays: Nanosyn kinase panel” (2012)

Key:
[1] = molecular target: Tyrosine-protein kinase SYK (Homo sapiens) (UniProt P43405); conditions: at 1 µM
[2] = molecular target: T1, Tyrosine-protein kinase Tec (Homo sapiens) (UniProt P42680); conditions: at 0.1 µM
T1 sequence (whole entry): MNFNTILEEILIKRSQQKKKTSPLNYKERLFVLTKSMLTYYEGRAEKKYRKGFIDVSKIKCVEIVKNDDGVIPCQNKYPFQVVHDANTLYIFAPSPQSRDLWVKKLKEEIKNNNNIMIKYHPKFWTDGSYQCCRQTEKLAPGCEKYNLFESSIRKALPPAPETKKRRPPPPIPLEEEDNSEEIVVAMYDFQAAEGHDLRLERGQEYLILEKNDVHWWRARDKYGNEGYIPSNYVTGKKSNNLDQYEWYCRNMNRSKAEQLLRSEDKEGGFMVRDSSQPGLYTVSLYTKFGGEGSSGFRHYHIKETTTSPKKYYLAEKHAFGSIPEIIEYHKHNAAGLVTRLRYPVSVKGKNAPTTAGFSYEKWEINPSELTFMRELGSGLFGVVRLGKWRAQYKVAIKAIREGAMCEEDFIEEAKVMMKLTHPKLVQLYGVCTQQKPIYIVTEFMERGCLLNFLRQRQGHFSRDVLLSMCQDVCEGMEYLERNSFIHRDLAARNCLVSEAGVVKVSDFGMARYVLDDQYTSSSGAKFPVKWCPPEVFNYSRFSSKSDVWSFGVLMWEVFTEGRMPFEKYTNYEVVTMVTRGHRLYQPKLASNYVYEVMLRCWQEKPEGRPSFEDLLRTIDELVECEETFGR

[3] = molecular target: T1, Tyrosine-protein kinase Tec (Homo sapiens); conditions: at 1 µM
[4] = molecular target: Angiopoietin-1 receptor (Homo sapiens) (UniProt Q02763); conditions: at 0.1 µM
Sequence of Angiopoietin-1 receptor (Homo sapiens) (Q02763 whole entry): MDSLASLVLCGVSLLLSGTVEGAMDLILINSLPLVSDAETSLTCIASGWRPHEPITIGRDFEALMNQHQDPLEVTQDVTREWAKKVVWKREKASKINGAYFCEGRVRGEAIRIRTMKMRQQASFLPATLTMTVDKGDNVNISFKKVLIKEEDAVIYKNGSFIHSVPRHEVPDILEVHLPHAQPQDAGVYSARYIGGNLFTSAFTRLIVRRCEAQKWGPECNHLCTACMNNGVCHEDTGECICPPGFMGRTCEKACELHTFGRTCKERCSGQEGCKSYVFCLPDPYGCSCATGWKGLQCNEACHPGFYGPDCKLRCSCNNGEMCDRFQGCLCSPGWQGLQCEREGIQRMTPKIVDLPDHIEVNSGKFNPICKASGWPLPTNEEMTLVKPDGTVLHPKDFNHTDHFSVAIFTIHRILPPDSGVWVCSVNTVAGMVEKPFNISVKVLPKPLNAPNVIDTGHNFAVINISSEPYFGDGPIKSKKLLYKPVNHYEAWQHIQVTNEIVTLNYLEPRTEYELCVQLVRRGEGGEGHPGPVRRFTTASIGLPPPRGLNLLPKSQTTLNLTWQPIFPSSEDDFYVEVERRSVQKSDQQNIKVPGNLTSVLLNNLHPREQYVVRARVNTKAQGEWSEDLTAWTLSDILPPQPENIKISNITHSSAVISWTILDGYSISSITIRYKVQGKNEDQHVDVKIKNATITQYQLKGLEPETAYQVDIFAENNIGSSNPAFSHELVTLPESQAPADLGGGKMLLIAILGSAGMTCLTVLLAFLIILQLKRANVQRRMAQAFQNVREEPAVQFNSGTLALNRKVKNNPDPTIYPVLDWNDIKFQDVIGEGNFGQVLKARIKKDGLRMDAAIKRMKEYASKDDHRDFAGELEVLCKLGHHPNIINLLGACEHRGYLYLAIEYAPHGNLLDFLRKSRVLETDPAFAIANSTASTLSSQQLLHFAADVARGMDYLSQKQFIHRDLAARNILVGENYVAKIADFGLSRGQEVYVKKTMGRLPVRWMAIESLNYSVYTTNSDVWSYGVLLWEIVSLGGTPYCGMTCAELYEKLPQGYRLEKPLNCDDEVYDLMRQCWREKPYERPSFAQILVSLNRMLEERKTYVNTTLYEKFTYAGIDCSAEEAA

[5] = molecular target: Angiopoietin-1 receptor (Homo sapiens) (UniProt Q02763); conditions: at 1 µM
[6] = molecular target: T2, Non-receptor tyrosine-protein kinase TNK1 (Homo sapiens) (UniProt Q13470); conditions: at 0.1 µM
T2 sequence (whole entry): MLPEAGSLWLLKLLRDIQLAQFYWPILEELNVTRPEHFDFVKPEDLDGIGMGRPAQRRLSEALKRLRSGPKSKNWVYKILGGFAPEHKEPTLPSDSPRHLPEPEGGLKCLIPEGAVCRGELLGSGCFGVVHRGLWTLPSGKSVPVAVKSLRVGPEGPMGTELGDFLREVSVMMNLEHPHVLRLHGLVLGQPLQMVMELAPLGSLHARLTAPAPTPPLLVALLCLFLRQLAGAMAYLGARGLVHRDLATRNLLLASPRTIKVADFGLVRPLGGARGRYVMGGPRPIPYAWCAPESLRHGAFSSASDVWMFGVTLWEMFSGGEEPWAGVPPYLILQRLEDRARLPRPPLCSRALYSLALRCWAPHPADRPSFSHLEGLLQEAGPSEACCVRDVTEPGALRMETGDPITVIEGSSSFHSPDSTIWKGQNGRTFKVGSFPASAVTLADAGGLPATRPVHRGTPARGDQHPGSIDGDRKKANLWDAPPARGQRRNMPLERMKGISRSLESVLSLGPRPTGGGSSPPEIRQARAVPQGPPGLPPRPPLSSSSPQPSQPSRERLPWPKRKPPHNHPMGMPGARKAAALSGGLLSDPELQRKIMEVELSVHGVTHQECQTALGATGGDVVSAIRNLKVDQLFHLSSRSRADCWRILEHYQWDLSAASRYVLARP

[7] = molecular target: T2, Non-receptor tyrosine-protein kinase TNK1 (Homo sapiens); conditions: at 1 µM
[8] = molecular target: Activated CDC42 kinase 1 (Homo sapiens) (UniProt Q07912); conditions: at 0.1 µM
Sequence of Activated CDC42 kinase 1 (Homo sapiens) (Q07912 whole entry, looked up): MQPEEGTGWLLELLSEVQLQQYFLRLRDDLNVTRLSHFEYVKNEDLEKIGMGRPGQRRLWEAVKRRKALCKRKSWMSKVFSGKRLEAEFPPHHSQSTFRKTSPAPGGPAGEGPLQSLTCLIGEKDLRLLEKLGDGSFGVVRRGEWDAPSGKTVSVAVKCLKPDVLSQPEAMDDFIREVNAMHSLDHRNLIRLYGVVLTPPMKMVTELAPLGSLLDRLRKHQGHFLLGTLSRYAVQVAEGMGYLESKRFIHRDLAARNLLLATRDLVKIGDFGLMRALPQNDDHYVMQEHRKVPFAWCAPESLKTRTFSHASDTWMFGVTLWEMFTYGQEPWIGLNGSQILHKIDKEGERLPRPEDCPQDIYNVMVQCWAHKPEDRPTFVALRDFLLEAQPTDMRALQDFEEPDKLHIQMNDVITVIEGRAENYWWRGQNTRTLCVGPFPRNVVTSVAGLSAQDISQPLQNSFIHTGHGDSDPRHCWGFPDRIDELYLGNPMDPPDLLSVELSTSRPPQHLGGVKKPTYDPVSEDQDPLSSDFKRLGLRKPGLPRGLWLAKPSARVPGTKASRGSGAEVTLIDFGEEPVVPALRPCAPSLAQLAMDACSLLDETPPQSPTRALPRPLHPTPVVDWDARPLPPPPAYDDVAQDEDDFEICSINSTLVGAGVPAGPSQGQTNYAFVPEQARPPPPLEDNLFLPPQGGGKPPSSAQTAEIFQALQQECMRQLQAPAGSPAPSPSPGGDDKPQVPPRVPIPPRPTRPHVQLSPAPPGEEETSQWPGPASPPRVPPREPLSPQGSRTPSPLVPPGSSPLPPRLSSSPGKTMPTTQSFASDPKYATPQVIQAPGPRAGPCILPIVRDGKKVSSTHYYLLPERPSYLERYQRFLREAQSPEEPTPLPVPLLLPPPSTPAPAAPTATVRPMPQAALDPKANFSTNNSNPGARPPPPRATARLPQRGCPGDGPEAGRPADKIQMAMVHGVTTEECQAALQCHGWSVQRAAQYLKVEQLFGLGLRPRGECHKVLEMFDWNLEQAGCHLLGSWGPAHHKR

[9] = molecular target: Activated CDC42 kinase 1 (Homo sapiens) (UniProt Q07912); conditions: at 1 µM
[10] = molecular target: High affinity nerve growth factor receptor (Homo sapiens) (UniProt P04629); conditions: at 0.1 µM
[11] = molecular target: High affinity nerve growth factor receptor (Homo sapiens) (UniProt P04629); conditions: at 1 µM
[12] = molecular target: BDNF/NT-3 growth factors receptor (Homo sapiens) (UniProt Q16620); conditions: at 0.1 µM
Sequence of BDNF/NT-3 growth factors receptor (Homo sapiens) (Q16620 32-822 limits assumed): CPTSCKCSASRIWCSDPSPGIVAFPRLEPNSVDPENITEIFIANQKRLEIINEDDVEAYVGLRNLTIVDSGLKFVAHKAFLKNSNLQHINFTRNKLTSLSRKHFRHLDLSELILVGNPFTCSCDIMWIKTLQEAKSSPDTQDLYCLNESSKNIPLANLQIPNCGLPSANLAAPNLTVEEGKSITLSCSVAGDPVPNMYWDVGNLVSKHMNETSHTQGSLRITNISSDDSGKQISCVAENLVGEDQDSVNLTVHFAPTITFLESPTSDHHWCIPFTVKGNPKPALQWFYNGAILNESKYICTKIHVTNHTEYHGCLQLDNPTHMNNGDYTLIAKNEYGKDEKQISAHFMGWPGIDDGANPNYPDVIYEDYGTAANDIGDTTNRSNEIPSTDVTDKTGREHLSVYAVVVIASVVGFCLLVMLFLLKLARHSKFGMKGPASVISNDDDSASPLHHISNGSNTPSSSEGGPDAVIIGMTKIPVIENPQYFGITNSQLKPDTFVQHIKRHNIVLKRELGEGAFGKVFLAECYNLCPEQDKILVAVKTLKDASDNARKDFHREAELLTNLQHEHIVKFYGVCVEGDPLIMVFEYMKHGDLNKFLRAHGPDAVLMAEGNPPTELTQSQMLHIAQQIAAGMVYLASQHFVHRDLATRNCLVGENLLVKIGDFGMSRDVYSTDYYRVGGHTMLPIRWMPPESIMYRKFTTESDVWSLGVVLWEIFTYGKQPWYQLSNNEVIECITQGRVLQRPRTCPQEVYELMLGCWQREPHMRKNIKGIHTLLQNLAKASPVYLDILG

[13] = molecular target: BDNF/NT-3 growth factors receptor (Homo sapiens) (UniProt Q16620); conditions: at 1 µM
[14] = molecular target: NT-3 growth factor receptor (Homo sapiens) (UniProt Q16288); conditions: at 0.1 µM
Sequence of NT-3 growth factor receptor (Homo sapiens) (Q16288 32-839 limits assumed): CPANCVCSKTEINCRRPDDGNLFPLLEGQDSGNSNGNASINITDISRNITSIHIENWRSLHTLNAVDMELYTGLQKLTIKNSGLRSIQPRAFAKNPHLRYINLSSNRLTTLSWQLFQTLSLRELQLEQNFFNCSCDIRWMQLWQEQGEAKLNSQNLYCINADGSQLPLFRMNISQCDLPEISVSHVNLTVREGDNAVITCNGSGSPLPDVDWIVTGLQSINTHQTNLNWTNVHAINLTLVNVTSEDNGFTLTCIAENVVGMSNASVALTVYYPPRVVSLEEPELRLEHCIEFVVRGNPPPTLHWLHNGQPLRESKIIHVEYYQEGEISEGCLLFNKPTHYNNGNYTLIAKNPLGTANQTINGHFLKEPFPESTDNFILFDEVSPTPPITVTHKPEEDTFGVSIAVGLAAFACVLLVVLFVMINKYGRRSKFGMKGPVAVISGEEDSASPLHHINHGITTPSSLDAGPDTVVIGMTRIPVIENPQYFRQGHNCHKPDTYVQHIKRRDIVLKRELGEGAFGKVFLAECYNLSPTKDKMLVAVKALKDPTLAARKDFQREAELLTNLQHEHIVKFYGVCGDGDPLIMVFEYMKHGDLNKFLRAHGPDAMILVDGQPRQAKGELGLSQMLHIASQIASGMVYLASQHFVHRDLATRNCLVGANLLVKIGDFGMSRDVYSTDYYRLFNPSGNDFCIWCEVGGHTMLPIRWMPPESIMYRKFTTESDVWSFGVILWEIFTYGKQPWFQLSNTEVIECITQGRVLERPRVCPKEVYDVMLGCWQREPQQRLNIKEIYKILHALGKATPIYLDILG

[15] = molecular target: NT-3 growth factor receptor (Homo sapiens) (UniProt Q16288); conditions: at 1 µM
[16] = molecular target: T3, Tyrosine-protein kinase TXK (Homo sapiens) (UniProt P42681); conditions: at 0.1 µM
T3 sequence (whole entry): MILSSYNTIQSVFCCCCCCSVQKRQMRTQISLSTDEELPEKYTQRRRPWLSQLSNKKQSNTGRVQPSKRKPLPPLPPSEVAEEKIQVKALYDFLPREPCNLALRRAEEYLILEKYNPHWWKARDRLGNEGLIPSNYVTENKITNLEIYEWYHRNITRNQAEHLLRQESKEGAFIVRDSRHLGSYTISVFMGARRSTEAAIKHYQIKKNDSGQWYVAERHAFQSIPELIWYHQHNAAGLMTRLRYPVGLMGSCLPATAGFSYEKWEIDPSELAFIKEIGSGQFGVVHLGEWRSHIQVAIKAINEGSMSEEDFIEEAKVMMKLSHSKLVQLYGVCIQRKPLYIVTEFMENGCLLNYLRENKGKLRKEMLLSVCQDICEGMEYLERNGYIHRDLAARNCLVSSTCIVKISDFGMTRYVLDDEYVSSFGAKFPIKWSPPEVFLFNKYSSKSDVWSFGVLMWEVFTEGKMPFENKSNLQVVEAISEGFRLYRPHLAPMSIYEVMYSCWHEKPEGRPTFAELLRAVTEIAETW

[17] = molecular target: T3, Tyrosine-protein kinase TXK (Homo sapiens); conditions: at 1 µM
[18] = molecular target: Non-receptor tyrosine-protein kinase TYK2 (Homo sapiens) (UniProt P29597); conditions: at 0.1 µM;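 note: each value is a mean of the inhibition readings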
Sequence of Non-receptor tyrosine-protein kinase TYK2 (Homo sapiens) (P29597 whole entry): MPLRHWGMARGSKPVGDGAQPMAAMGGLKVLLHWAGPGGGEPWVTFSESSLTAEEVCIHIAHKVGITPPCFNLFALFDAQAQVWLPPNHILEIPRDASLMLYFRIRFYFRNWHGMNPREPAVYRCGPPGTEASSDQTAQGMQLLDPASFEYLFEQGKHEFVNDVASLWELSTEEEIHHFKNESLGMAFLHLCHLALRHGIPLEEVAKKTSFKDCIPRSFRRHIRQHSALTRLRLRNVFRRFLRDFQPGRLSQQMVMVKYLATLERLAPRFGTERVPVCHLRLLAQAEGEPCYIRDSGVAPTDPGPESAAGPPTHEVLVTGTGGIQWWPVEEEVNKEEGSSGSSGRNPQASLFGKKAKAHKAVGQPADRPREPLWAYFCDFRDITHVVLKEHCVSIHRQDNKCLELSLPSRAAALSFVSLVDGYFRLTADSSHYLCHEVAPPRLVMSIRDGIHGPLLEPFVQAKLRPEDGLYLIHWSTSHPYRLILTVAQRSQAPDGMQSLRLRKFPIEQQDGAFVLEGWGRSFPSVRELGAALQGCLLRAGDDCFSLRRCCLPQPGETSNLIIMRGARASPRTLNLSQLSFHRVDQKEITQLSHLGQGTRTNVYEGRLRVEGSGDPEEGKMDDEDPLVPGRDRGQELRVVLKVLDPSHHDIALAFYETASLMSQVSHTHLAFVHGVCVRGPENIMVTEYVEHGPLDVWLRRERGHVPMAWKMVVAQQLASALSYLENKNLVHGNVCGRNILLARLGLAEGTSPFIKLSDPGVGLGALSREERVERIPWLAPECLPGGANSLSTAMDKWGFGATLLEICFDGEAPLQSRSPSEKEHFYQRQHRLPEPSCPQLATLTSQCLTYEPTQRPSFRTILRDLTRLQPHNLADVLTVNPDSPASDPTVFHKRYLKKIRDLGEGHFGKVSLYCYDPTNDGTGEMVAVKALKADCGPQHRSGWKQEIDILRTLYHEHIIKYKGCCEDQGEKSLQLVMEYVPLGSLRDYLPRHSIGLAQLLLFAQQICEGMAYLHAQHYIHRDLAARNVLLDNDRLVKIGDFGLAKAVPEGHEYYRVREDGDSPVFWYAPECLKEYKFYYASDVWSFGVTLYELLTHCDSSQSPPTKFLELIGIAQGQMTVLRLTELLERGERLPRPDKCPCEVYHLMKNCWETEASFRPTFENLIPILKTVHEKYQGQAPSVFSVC

[19] = molecular target: T4, Dual specificity protein kinase TTK (Homo sapiens) (UniProt P33981); conditions: at 1 µM;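 note: reported figures are mean TTK inhibition at 1 µM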
T4 sequence (whole entry): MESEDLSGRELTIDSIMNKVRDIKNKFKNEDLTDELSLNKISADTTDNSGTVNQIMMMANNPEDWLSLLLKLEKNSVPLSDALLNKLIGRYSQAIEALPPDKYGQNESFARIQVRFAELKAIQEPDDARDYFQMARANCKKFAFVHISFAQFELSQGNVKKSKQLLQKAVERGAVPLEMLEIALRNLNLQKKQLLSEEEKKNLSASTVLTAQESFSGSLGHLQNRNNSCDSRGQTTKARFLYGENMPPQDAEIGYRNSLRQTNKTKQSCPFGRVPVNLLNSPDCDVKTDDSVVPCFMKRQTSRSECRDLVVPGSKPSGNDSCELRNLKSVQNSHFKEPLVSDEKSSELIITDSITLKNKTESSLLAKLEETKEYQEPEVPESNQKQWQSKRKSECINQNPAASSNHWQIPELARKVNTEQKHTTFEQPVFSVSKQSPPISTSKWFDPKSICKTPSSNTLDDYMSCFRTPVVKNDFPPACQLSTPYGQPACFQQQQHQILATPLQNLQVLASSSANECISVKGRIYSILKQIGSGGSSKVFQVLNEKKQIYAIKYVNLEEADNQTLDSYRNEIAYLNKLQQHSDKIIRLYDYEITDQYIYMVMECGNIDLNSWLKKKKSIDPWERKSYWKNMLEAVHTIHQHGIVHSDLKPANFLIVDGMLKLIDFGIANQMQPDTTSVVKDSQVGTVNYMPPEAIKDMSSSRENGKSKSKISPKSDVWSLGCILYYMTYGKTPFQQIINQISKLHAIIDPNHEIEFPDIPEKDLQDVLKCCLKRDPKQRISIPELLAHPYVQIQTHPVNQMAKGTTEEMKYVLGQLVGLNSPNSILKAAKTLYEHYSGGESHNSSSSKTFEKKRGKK

[20] = molecular target: T5, Aurora kinase A (Homo sapiens) (UniProt O14965); conditions: at 0.1 µM;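 note: each reported value is a mean percent inhibition of Aurora-A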
T5 sequence (whole entry): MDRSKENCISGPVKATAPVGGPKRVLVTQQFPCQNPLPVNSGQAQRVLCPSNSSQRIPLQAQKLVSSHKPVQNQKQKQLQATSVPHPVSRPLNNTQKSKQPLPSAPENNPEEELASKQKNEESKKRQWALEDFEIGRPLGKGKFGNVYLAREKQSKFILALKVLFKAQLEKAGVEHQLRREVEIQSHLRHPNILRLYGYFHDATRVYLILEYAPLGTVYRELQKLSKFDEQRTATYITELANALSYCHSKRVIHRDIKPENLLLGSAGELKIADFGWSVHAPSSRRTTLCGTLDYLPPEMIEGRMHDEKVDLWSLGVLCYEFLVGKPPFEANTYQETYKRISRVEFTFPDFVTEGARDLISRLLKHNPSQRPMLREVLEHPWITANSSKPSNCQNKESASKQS

CCn1c(-c2nonc2N)nc2cnc(Oc3cccc(NC(=O)c4ccc(N(C)C)cc4)c3)cc21
inhibition [1]: 0.64%
inhibition [2]: 3.07%
inhibition [3]: 2.35%
inhibition [4]: 2.52%
inhibition [5]: 4.62%
inhibition [6]: 6.05%
inhibition [7]: 6.93%
inhibition [8]: 0.85%
inhibition [9]: 0.38%
inhibition [10]: 1.37%
inhibition [11]: -1.16%
inhibition [12]: 0.09%
inhibition [13]: 0.73%
inhibition [14]: -0.04%
inhibition [15]: 1.6%
inhibition [16]: 1.57%
inhibition [17]: 3.29%
inhibition [18]: -5.17%
inhibition [19]: 2.67%
inhibition [20]: 6.99%

O=S(=O)(CCNCc1ccc(-c2ccc3ncnc(Nc4ccc(OCc5cccc(F)c5)c(Cl)c4)c3c2)o1)c1ccccc1
inhibition [1]: -4.14%
inhibition [2]: 1.85%
inhibition [3]: 5.02%
inhibition [4]: 5.73%
inhibition [5]: 8.7%
inhibition [6]: 4.16%
inhibition [7]: 22.3%
inhibition [8]: 2.38%
inhibition [9]: 1.4%
inhibition [10]: 2.46%
inhibition [11]: 1.84%
inhibition [12]: 3.5%
inhibition [13]: 5.72%
inhibition [14]: 3.32%
inhibition [15]: 5.45%
inhibition [16]: -1.02%
inhibition [17]: 5.43%
inhibition [18]: -1.8%
inhibition [19]: 9.69%
inhibition [20]: 6.02%

c1cc(-c2cnn3nc(N4CCOCC4)ccc23)nc(NC2CC2)n1
inhibition [1]: -2.21%
inhibition [2]: 5.06%
inhibition [3]: 8.36%
inhibition [4]: 0.4%
inhibition [5]: 5.76%
inhibition [6]: 4.07%
inhibition [7]: 17.8%
inhibition [8]: 1.19%
inhibition [9]: 0.94%
inhibition [10]: 4.16%
inhibition [11]: 0.98%
inhibition [12]: 1.83%
inhibition [13]: 1.21%
inhibition [14]: 1.5%
inhibition [15]: 2.55%
inhibition [16]: 3.34%
inhibition [17]: 6.11%
inhibition [18]: -8.45%
inhibition [19]: 60.1%
inhibition [20]: 1.84%
